PubChem BioAssay AID1159580 (chemical genetic matrix, 2015)
Out of some 5,500 compounds screened, about 2,000 (36%) were called active. Inconclusive results (about 18%) are left out. Cut-off read from the data, not from the text of the source: active = normalized growth mostly below about 0.91 (no sharp cut-off); inconclusive = no clear call, values can overlap the other calls; inactive = mostly above about 0.92. The list shows a part of the results.

Assay: chemical genetic growth profiling, strain panel (AID 1159580);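 note: tested at 20 µM; growth read once vehicle control cultures reached saturation at 30 °C; 1 = growth at the plate median or of vehicle wells; lower values mean less growth of the strain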
Settings: S. cerevisiae deletion strains, growth OD

Measured: normalized growth

OCC(O)Cc1ccc2c(c1)OCO2 (stereo not drawn)
inactive: locus YAL013W, strain DEP1, hits give low values 1.02 | locus YAL021C, strain ccr4, hits give low values 1.02 | locus YAL026C, strain drs2, hits give low values 0.985 | locus YAL030W, strain snc1, hits give low values 1 | locus YBL061C, strain skt5, hits give low values 0.997 | locus YBR009C, strain hhf1, hits give low values 1.01 | locus YBR021W, strain FUR4, hits give low values 1.02 | locus YBR023C, strain chs3, hits give low values 1.01 | locus YBR171W, strain sec66, hits give low values 1.01 | locus YBR229C, strain ROT2, hits give low values 1.01 | locus YBR231C, strain swc5, hits give low values 0.992 | locus YBR279W, strain paf1, hits give low values 1 | locus YCL011C, strain gbp2, hits give low values 1 | locus YCL016C, strain dcc1, hits give low values 1 | locus YCL029C, strain bik1, hits give low values 0.997 | locus YCL069W, strain vba3, hits give low values 0.981 | locus YCR088W, strain abp1, hits give low values 0.993 | locus YDL005C, strain med2, hits give low values 0.999 | locus YDL035C, strain GPR1, hits give low values 1.02 | locus YDL040C, strain nat1, hits give low values 0.998 | locus YDL074C, strain BRE1, hits give low values 1.05 | locus YDL101C, strain DUN1, hits give low values 1.02 | locus YDL134C, strain PPH21, hits give low values 1.01 | locus YDL185W, strain tfp1, hits give low values 0.999 | locus YDL192W, strain arf1, hits give low values 0.999 | locus YDR001C, strain nth1, hits give low values 0.997 | locus YDR069C, strain doa4, hits give low values 0.979 | locus YDR101C, strain arx1, hits give low values 0.989 | locus YDR137W, strain rgp1, hits give low values 0.993 | locus YDR150W, strain NUM1, hits give low values 1.02 | locus YDR159W, strain sac3, hits give low values 0.971 | locus YDR162C, strain NBP2, hits give low values 1.03 | locus YDR195W, strain ref2 0.966 | locus YDR297W, strain sur2, hits give low values 1.01 | locus YDR318W, strain mcm21, hits give low values 0.991 | locus YDR334W, strain swr1, hits give low values 1 | locus YDR335W, strain msn5, hits give low values 0.996 | locus YDR388W, hits give low values 1 | locus YDR392W, strain spt3, hits give low values 1.02 | locus YDR502C, strain sam2, hits give low values 1 | locus YEL003W, strain gim4, hits give low values 1.01 | locus YEL037C, strain rad23, hits give low values 1.01 | locus YEL061C, strain CIN8 (second series), hits give low values 1 | locus YEL061C, strain CIN8, hits give low values 1.01 | locus YER015W, strain faa2, hits give low values 1 | locus YER016W, strain bim1, hits give low values 1 | locus YER110C, hits give low values 0.996 | locus YER111C, strain swi4, hits give low values 0.997 | locus YER155C, strain BEM2 (second series), hits give low values 0.993 | locus YER155C, strain BEM2, hits give low values 1.01 | locus YER167W, strain BCK2, hits give low values 1.01 | locus YFR010W, strain ubp6, hits give low values 1.01 | locus YGL078C, strain dbp3, hits give low values 1 | locus YGL086W, strain mad1, hits give low values 0.993 | locus YGL167C, strain pmr1, hits give low values 1 | locus YGL173C, strain kem1, hits give low values 0.991 | locus YGL227W, strain vid30, hits give low values 0.985 | locus YGL240W, strain doc1, hits give low values 0.984 | locus YGL248W, strain PDE1, hits give low values 1.01 | locus YGL253W, strain hxk2, hits give low values 1 | locus YGR078C, strain PAC10, hits give low values 1.02 | locus YGR135W, strain pre9, hits give low values 1.01 | locus YGR229C, strain SMI1, hits give low values 1.02 | locus YGR252W, strain gcn5, hits give low values 1 | locus YHR013C, strain ard1, hits give low values 1.01 | locus YHR027C, strain rpn1, hits give low values 1 | locus YHR030C, strain SLT2, hits give low values 1.01 | locus YHR079C, strain IRE1 (second series), hits give low values 0.991 | locus YHR094C, strain hxt1, hits give low values 0.999 | locus YHR129C, strain ARP1, hits give low values 1.01 | locus YHR142W, strain chs7, hits give low values 1.01 | locus YHR200W, strain rpn10, hits give low values 1 | locus YIL066C, strain RNR3, hits give low values 1.02 | locus YIL073C, strain SPO22, hits give low values 1.04 | locus YIL125W, strain kgd1, hits give low values 1.02 | locus YIR030C, strain dcg1, hits give low values 1 | locus YJL092W, strain hpr5, hits give low values 0.998 | locus YJL095W, strain BCK1 (second series), hits give low values 1 | locus YJL095W, strain BCK1, hits give low values 1.04 | locus YJL115W, strain asf1, hits give low values 1 | locus YJL129C, strain trk1, hits give low values 0.989 | locus YJL134W, strain LCB3, hits give low values 1.01 | locus YJL154C, strain vps35, hits give low values 1 | locus YJL164C, strain tpk1, hits give low values 1.01 | locus YJL166W, strain qcr8, hits give low values 1.02 | locus YJL168C, strain set2, hits give low values 0.994 | locus YJL187C, strain SWE1 (second series), hits give low values 1.03 | locus YJL187C, strain SWE1, hits give low values 0.982
